Measurements from PubChem BioAssay (Tox21).
Where “and” joins values, the source holds several entries; their conditions need not be identical. Equal values may be shown once. Inconclusive results are not listed. Values without a mark were called inactive. Calls of active or inactive are those of the source. The call rests on the fitted dose curve; in most records, active means well fitted cell-killing curve with a large enough effect in the repeat runs; inconclusive means weak or mixed curves, or effect the other way; inactive means flat fitted curve, though single readings scatter.

Test: cAMP Responsive Elements (CRE) small molecule antagonists, cell-based qHTS assay: qHTS cell viability counter screen (AID 2060913); further: nearly all actives have a fitted effect of over 40% in size
Details: CRE-bla HEK293T viability, CellTiter-Glo luminescence, 5 h; series mostly up to 92.4 µM; viability change, negative = cytotoxic: at the top concentration
In short: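 Cytotoxicity counter screen multiplexed with the CRE-bla antagonist read: HEK293T cells in DMEM with dialyzed FBS and 25 mM HEPES were treated 3 hrs under 0.25 uM final NKH477, then viability measured by CellTiter-Glo luminescence.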
On the % scale 0 is the no-effect control and ±100 the full control effect; potency means the concentration at half of the fitted maximal effect.

First: C=C[Si](OC)(OC)OC
Second: C=COCCOCCOCCOC=C
The “viability change, negative = cytotoxic” value of the first is lower: -8.09% for the first, -1.6% for the second.

Compared with `O=C(CCCCCCCCc1cccnc1)N1CCC(C=C(c2ccccc2)c2ccccc2)CC1`, `O=C(Nc1ccc2c(c1)Cc1ccccc1-2)C(F)(F)F` is lower in “viability change, negative = cytotoxic” value: 7.96% for the first, -7.05% for the second.

Going from `COc1ccccc1N=Nc1c(S(=O)(=O)O)cc2cc(S(=O)(=O)O)cc(NC(C)=O)c2c1O` to `COc1ccc(N=Nc2cc(C)c(N=Nc3ccc(S(=O)(=O)O)cc3)cc2OC)cc1`, the “viability change, negative = cytotoxic” value rises from -6.25% to 1.27%.

Compared with `C1=C\CC/C=C\CC/C=C\CC/1`, `C1=C\CC/C=C\CC/1` is lower in “viability change, negative = cytotoxic” value: -3.69% for the first, -9.46% for the second.

Going from `C1COCCO1` to `CCCC[O][Al]([O]CCCC)[O]CCCC`, the “viability change, negative = cytotoxic” value falls from 8.27% to 4.21%.

Compared with `N#CCCOCCOCCC#N`, `Cc1ncsc1CCO` is higher in “viability change, negative = cytotoxic” value: -1.35% for the first, 5.5% for the second.

Going from `Cc1c(N)cccc1[N+](=O)[O-]` to `Nc1cc(N)cc(C(=O)O)c1`, the “viability change, negative = cytotoxic” value falls from 6.43% to 0.227%.

Compared with `CCNc1nc(NC(C)(C)C)nc(OC)n1`, `CC(C)=CC(=O)O` is lower in “viability change, negative = cytotoxic” value: -1.87% for the first, -5.66% for the second.

First: CCCCN(CCCC)C(C(N)=O)c1ccc(OC)cc1 (stereo not given)
Second: CCOC(=O)c1ccc(C#Cc2ccc3c(c2)C(C)(C)CCS3)nc1
The “viability change, negative = cytotoxic” value of the first is lower: -0.536% [at 42.5 µM] for the first, 10.1% [at 42.5 µM] for the second.

First: O=C1[C@@H]2[C@H]3CC[C@H](C3)[C@@H]2C(=O)N1CCCCN1CCN(c2ncccn2)CC1
Second: Cc1ccc(NC(=O)c2ccc(CN3CCN(C)CC3)cc2)cc1Nc1nccc(-c2cccnc2)n1
The “viability change, negative = cytotoxic” value of the first is higher: 6.48% [at 42.5 µM] for the first, -10.2% [at 42.5 µM] for the second.

First: COC(=O)[C@H]1[C@H]2C[C@@H]3c4[nH]c5cc(OC)ccc5c4CCN3C[C@H]2C[C@@H](OC(=O)/C=C/c2ccc(O)c(OC)c2)[C@@H]1OC
Second: COc1ccc2c(c1)c(CC(=O)OCC(=O)O)c(C)n2C(=O)c1ccc(Cl)cc1
The “viability change, negative = cytotoxic” value of the first is lower: 0.355% [at 42.5 µM] for the first, 4.19% [at 42.5 µM] for the second.

First: CN1CCC(Nc2ncc3ncnc(Nc4ccc(F)c(Cl)c4)c3n2)CC1
Second: COc1cc(Nc2c(C#N)cnc3cc(OCCCN4CCN(C)CC4)c(OC)cc23)c(Cl)cc1Cl
The “viability change, negative = cytotoxic” value of the first is higher: -6.59% [at 42.5 µM] for the first, -12.2% [at 42.5 µM] for the second.

Compared with `c1ccc2c(c1)-c1ccc3ccc4cccc5cc-2c1c3c45`, `CCCCc1nc(Cl)c(CO)n1Cc1ccc(-c2ccccc2-c2nn[nH]n2)cc1` is higher in “viability change, negative = cytotoxic” value: -3.9% [at 42.5 µM] for the first, 10.4% [at 42.5 µM] for the second.

First: O=C(c1ccccc1)c1ccc2n1CCC2C(=O)O (stereo not given)
Second: C[N+]1(CC2COC(c3ccccc3)(C3CCCCC3)O2)CCCCC1 (stereo not given)
The “viability change, negative = cytotoxic” value of the first is higher: 1.41% [at 42.5 µM] for the first, -15.4% [at 42.5 µM] for the second.

In the case of `N#C/C(=C1/SC[C@@H](c2ccc(Cl)cc2Cl)S1)n1ccnc1`, the “viability change, negative = cytotoxic” value is reported as -13% [at 42.5 µM].

With `CC(=O)OCc1ccco1` the Potency was “inactive”.
With `CCc1cccc(O)c1` the Potency was “inactive”.
For `OC[C@H]1O[C@@](CO)(O[C@H]2O[C@H](CO)[C@@H](O)[C@H](O)[C@H]2O)[C@@H](O)[C@@H]1O`, the Potency was “inactive”.
For `CCCCCCCCCCCCCC[N+](C)(C)C`, the Potency was 52.7 µM (active) and 48.5 µM (active).
With `CN1[C@@H]2CC[C@H]1CC(OC(=O)C(CO)c1ccccc1)C2` (stereo not given in full) the Potency was “inactive”.
With `O=C(O)c1ccc2c(c1)C(=O)OC2=O` the Potency was “inactive”.
For `CCCCCCC(C)(C)S`, the Potency was “inactive”.
For `CCOC(=O)C(C)Oc1ccc(Oc2cnc3cc(Cl)ccc3n2)cc1` (stereo not given), the Potency was “inactive”.
With `NC(=O)OCC(COC(N)=O)c1ccccc1` the Potency was “inactive”.
For `Nc1ccc(C(=O)O)cc1`, the Potency was “inactive”.
With `On1ccccc1=S` the Potency was 9.59 µM (active).
